Results taken from PubChem BioAssay.
Inconclusive results are not listed. Activity calls are given as the source filed them.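 Rule for the calls, unless noted: active = normalized viability below 100% at a tested concentration; inactive = the rest.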

What was measured:
[1] = growth inhibition of DIPG glioma cells, dose response, cell-based, SU-DIPG-XVII, MIPE5.0, CellTiter-Glo, qHTS (AID 1347060; cut-off not given, nearly all actives have AC50 up to about 26 µM;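 for AC50: cells exposed to compound for 48 hours before viability readout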); conditions: SU-DIPG-XVII viability, CellTiter-Glo ATP luminescence
[2] = growth inhibition of DIPG glioma cells, dose response, cell-based, SU-DIPG-XIII, MIPE5.0, CellTiter-Glo, qHTS (AID 1347064; cut-off not given, nearly all actives have AC50 up to about 23 µM;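 for AC50: cells exposed to compound for 48 hours before the viability read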); conditions: SU-DIPG-XIII viability, CellTiter-Glo ATP luminescence
[3] = viability loss in pontine glioma line – cell-based, SU-DIPG-XXV, MIPE5.0, CellTiter-Glo, qHTS, dose response (AID 1347065; cut-off not given, nearly all actives have AC50 up to about 26 µM;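 note: cells exposed to compound for 48 hours before ATP readout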); conditions: CellTiter-Glo ATP luminescence
[4] = JHH-DIPG-1 glioma cell viability, MIPE5.0 library, CellTiter-Glo luminescence, qHTS (AID 1347067; cut-off not given, nearly all actives have AC50 up to about 26 µM;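 note: cells exposed to compound for 48 hours before readout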); conditions: JHH-DIPG-1 glioma viability, CellTiter-Glo ATP luminescence
[5] = SU-DIPG-XXV glioma cell viability, MIPE5.0 library, qHTS (AID 1347068; cut-off not given, nearly all actives have IC50 up to about 30 µM;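 for IC50: cells exposed to compound for 48 hours before viability readout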)
[6] = sensitizers of A549 cells to miR-34 induction, primary screen, imaging, A549 dox-inducible miR-34, nuclei and caspase counts (AID 1347080;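 active = compounds whose cell count with miR-34 switched on is under 0.7 times the count with it off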); conditions: A549 miR-34 inducible, Hoechst nuclei count, 48 h
[7] = survival rescue of mitochondrial mutant cells in low glucose, primary screen, MELAS cybrids, Rieske KO mouse fibroblasts, CellTiter-Glo (AID 1508586;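 active = mean z-score across replicates of 1.96 or higher in either the MELAS or the Rieske mutant cell line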;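 note: z relative to plate mean and SD of compound and empty wells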)
[8] = ovarian cancer cell viability with rucaparib, profiling panel, oncology-focused library, rucaparib conditional (AID 1508598); conditions: patient-derived ovarian cancer cells, CellTiter-Glo viability, 144 h, stronger effect = lower value
[9] = stronger effect = lower value, cell number ratio, induced over uninduced
[10] = measured here: relative caspase fold change +Dox/-Dox
[11] = measured here: total cells with miR-34 induction, stronger effect = lower value
[12] = measured here: total cells without miR-34 induction
[13] = MELAS cybrid survival, CellTiter-Glo 48 h, stronger effect = higher value
[14] = Rieske KO mouse fibroblast survival, CellTiter-Glo 72 h
[15] = at 0.000305 µM, OCI-C5x cells, with rucaparib 10 µM, 100% = cells with rucaparib alone
[16] = at 0.000305 µM, OCI-C5x cells, without rucaparib
[17] = at 0.000305 µM, OCI-P5x cells, with rucaparib 20 µM, 100% = cells with rucaparib alone
[18] = at 0.000305 µM, OCI-P5x cells, without rucaparib
[19] = at 0.00122 µM, OCI-C5x cells, with rucaparib 10 µM, 100% = cells with rucaparib alone
[20] = at 0.00122 µM, OCI-C5x cells, without rucaparib
[21] = at 0.00122 µM, OCI-P5x cells, with rucaparib 20 µM, 100% = cells with rucaparib alone
[22] = at 0.00122 µM, OCI-P5x cells, without rucaparib
[23] = at 0.00488 µM, OCI-C5x cells, with rucaparib 10 µM, 100% = cells with rucaparib alone
[24] = at 0.00488 µM, OCI-C5x cells, without rucaparib
[25] = at 0.00488 µM, OCI-P5x cells, with rucaparib 20 µM, 100% = cells with rucaparib alone
[26] = at 0.00488 µM, OCI-P5x cells, without rucaparib
[27] = at 0.0195 µM, OCI-C5x cells, with rucaparib 10 µM, 100% = cells with rucaparib alone
[28] = at 0.0195 µM, OCI-C5x cells, without rucaparib
[29] = at 0.0195 µM, OCI-P5x cells, with rucaparib 20 µM, 100% = cells with rucaparib alone
[30] = at 0.0195 µM, OCI-P5x cells, without rucaparib
[31] = at 0.0781 µM, OCI-C5x cells, with rucaparib 10 µM, 100% = cells with rucaparib alone
[32] = at 0.0781 µM, OCI-C5x cells, without rucaparib
[33] = at 0.0781 µM, OCI-P5x cells, with rucaparib 20 µM, 100% = cells with rucaparib alone
[34] = at 0.0781 µM, OCI-P5x cells, without rucaparib
[35] = at 0.313 µM, OCI-C5x cells, with rucaparib 10 µM, 100% = cells with rucaparib alone
[36] = at 0.313 µM, OCI-C5x cells, without rucaparib
[37] = at 0.313 µM, OCI-P5x cells, with rucaparib 20 µM, 100% = cells with rucaparib alone
[38] = at 0.313 µM, OCI-P5x cells, without rucaparib
[39] = at 1.25 µM, OCI-C5x cells, with rucaparib 10 µM, 100% = cells with rucaparib alone
[40] = at 1.25 µM, OCI-C5x cells, without rucaparib
[41] = at 1.25 µM, OCI-P5x cells, with rucaparib 20 µM, 100% = cells with rucaparib alone
[42] = at 1.25 µM, OCI-P5x cells, without rucaparib
[43] = at 5 µM, OCI-C5x cells, with rucaparib 10 µM, 100% = cells with rucaparib alone
[44] = at 5 µM, OCI-C5x cells, without rucaparib
[45] = at 5 µM, OCI-P5x cells, with rucaparib 20 µM, 100% = cells with rucaparib alone
[46] = at 5 µM, OCI-P5x cells, without rucaparib

CCN1CCN(Cc2ccc(Nc3ncc(F)c(-c4cc(F)c5nc(C)n(C(C)C)c5c4)n3)nc2)CC1
0.558: fold change [6, 10]
active: AC50 [1] 5900 nM | AC50 [2] 7420 nM | AC50 [3] 6610 nM | AC50 [4] 8330 nM | IC50 [5] 23500 nM | z-score [7, 13] 5.9
-5.11: z-score [7, 14]
inactive: fold change [6, 9] 0.908
2920: cell count [6, 12]
2650: cell count [6, 11]

CN(NC(=O)CC(=O)NN(C)C(=S)c1ccccc1)C(=S)c1ccccc1
4660: cell count [6, 11]
5740: cell count [6, 12]
-2.56: z-score [7, 14]
active: AC50 [1] 18.6 nM | AC50 [2] 9.34 nM | AC50 [3] 18.6 nM | AC50 [4] 5.25 nM | z-score [7, 13] 2.12 | viability [8, 17] 83.3% | viability [8, 18] 88% | viability [8, 21] 80.6% | viability [8, 22] 75.2% | viability [8, 25] 82.9% | viability [8, 26] 81.1% | viability [8, 29] 88.5% | viability [8, 30] 84.6% | viability [8, 33] 98.6% | viability [8, 34] 81% | viability [8, 37] 96% | viability [8, 38] 95.1% | viability [8, 41] 82.2% | viability [8, 42] 97.2% | viability [8, 45] 99% | viability [8, 46] 98%
inactive: outcome [5] | fold change [6, 9] 0.813 | viability [8, 15] 121% | viability [8, 16] 108% | viability [8, 19] 135% | viability [8, 20] 131% | viability [8, 23] 143% | viability [8, 24] 129% | viability [8, 27] 151% | viability [8, 28] 131% | viability [8, 31] 140% | viability [8, 32] 122% | viability [8, 35] 126% | viability [8, 36] 133% | viability [8, 39] 125% | viability [8, 40] 123% | viability [8, 43] 128% | viability [8, 44] 121%
1.14: fold change [6, 10]

C=CC(=O)Nc1ccc2ncnc(Nc3cccc(Br)c3)c2c1
active: AC50 [1] 10500 nM | AC50 [2] 18600 nM | AC50 [3] 9340 nM | AC50 [4] 13200 nM | IC50 [5] 4680 nM
inactive: fold change [6, 9] 0.91 | z-score [7, 13] -0.254
3490: cell count [6, 11]
0.865: fold change [6, 10]
-0.0488: z-score [7, 14]
3830: cell count [6, 12]

Cc1ccc(C(=O)Nc2ccc(CN3CCN(C)CC3)c(C(F)(F)F)c2)cc1C#Cc1cnc2[nH]ncc2c1
-6.34: z-score [7, 14]
inactive: fold change [6, 9] 0.928 | z-score [7, 13] 0.831
546: cell count [6, 12]
506: cell count [6, 11]
0.675: fold change [6, 10]
active: AC50 [1] 41.7 nM | AC50 [2] 11.8 nM | AC50 [3] 26.3 nM | AC50 [4] 468 nM | IC50 [5] 332 nM

Cc1nnc(C(C)C)n1C1CC2CCC(C1)N2CC[C@H](NC(=O)C1CCC(F)(F)CC1)c1ccccc1 (stereo partly drawn)
inactive: outcome [1] | outcome [2] | outcome [3] | outcome [4] | outcome [5] | viability [8, 15] 106% | viability [8, 16] 101% | viability [8, 19] 107% | viability [8, 23] 105% | viability [8, 24] 107% | viability [8, 27] 113% | viability [8, 28] 107% | viability [8, 31] 117% | viability [8, 32] 107% | viability [8, 35] 111% | viability [8, 39] 118% | viability [8, 40] 108% | viability [8, 43] 108% | viability [8, 44] 112%
active: viability [8, 17] 85.1% | viability [8, 18] 83.1% | viability [8, 20] 98.5% | viability [8, 21] 86.3% | viability [8, 22] 79.3% | viability [8, 25] 86.7% | viability [8, 26] 91.1% | viability [8, 29] 90.9% | viability [8, 30] 90.2% | viability [8, 33] 96% | viability [8, 34] 94% | viability [8, 36] 99.8% | viability [8, 37] 95.9% | viability [8, 38] 94.1% | viability [8, 41] 98.8% | viability [8, 42] 93.2% | viability [8, 45] 96.7% | viability [8, 46] 95.4%

Cc1cc(C)cc(NC(=O)Cc2ccc(OC(C)(C)C(=O)O)cc2)c1
9560: cell count [6, 12]
inactive: outcome [1] | outcome [2] | outcome [3] | outcome [4] | outcome [5] | fold change [6, 9] 0.94 | z-score [7, 13] -0.243
8990: cell count [6, 11]
0.66: fold change [6, 10]
-0.194: z-score [7, 14]

COc1cc(N2CCC(N(C)C)CC2)ccc1Nc1ncc(Cl)c(Nc2ccccc2P(C)(C)=O)n1
inactive: fold change [6, 9] 1.01
-0.471: z-score [7, 14]
active: AC50 [1] 1050 nM | AC50 [2] 934 nM | AC50 [3] 417 nM | AC50 [4] 1660 nM | IC50 [5] 1860 nM | z-score [7, 13] 3.7
0.883: fold change [6, 10]
1590: cell count [6, 11]
1580: cell count [6, 12]

C=CC(=O)Nc1cccc(Nc2nc(Nc3ccc(NC4CN(CCF)C4)cc3OC)ncc2C(F)(F)F)c1
1930: cell count [6, 11]
1.6: z-score [7, 14]
2000: cell count [6, 12]
0.345: fold change [6, 10]
inactive: fold change [6, 9] 0.964 | z-score [7, 13] 0.32 | viability [8, 15] 115% | viability [8, 16] 107% | viability [8, 19] 122% | viability [8, 20] 120% | viability [8, 23] 123% | viability [8, 24] 114% | viability [8, 27] 118% | viability [8, 28] 108% | viability [8, 30] 103% | viability [8, 31] 102% | viability [8, 32] 115% | viability [8, 33] 103% | viability [8, 35] 132% | viability [8, 36] 127% | viability [8, 37] 106% | viability [8, 38] 104% | viability [8, 39] 119% | viability [8, 40] 126%
active: AC50 [1] 1480 nM | AC50 [2] 2350 nM | AC50 [3] 1320 nM | AC50 [4] 2630 nM | IC50 [5] 833 nM | viability [8, 17] 98.4% | viability [8, 18] 92.9% | viability [8, 21] 99.4% | viability [8, 22] 89.9% | viability [8, 25] 96.9% | viability [8, 26] 94.8% | viability [8, 29] 98.4% | viability [8, 34] 98.1% | viability [8, 41] 83.8% | viability [8, 42] 83.2% | viability [8, 43] 19.5% | viability [8, 44] 94.4% | viability [8, 45] 13.3% | viability [8, 46] 20%
